In paper PMC5540273 (PLoS ONE, 2017):

system: CSNK1G3; settings: concentration: 1 μM,replicates: in singlicate; n = 1
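Also: KINOMEscan kinase panel screen.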

Compound	%Inh
C[C@@H]1CCN(C(=O)CC#N)C[C@@H]1N(C)c1ncnc2[nH]ccc12	0%
CC(C)Nc1cc(-c2ccc3c(N)n[nH]c3c2)nc(N)n1 [GSK2221681]	19%
CCN(CC)CCCCNc1ncc2cc(-c3c(Cl)cccc3Cl)c(NC(=O)NC(C)(C)C)nc2n1	0%
Cl.Oc1cc(-c2nc(-c3ccccc3)[nH]c2-c2ccncc2)ccc1Cl [SB-386023]	16%
C[C@H]1Oc2cc(cnc2N)-c2c(nn(C)c2C#N)CN(C)C(=O)c2ccc(F)cc21	10%
Cl.Cl.Nc1nc(-c2ccc3c(N)n[nH]c3c2)cc(N2CCCC(NC(=O)c3ccccc3)C2)n1 (stereo not shown) [GSK2286775]	21%
Cc1cc2cn[nH]c2cc1-c1cccc2c(N)c(C(N)=O)nnc12	12%
CCn1c(-c2nonc2N)nc2c(C#CC(C)(C)O)nc(OCCN)cc21.Cl.Cl [GSK902056]	12%
C=CC(=O)Nc1cc2c(Nc3ccc(F)c(Cl)c3)ncnc2cc1OCCCN1CCOCC1 [GW781483]	99.8%
Nc1nc(Nc2ccccc2)cc(-c2ccc3c(N)n[nH]c3c2)n1 [GSK2225749]	13%
Cc1cc(C(=O)Nc2ccc(Oc3ccc4nc(NC(=O)C5CC5)cn4n3)cc2)nn1-c1ccccc1	0%
C[C@@H](Oc1cc(-c2cnn(C3CCNCC3)c2)cnc1N)c1c(Cl)ccc(F)c1Cl	0%
NC(=O)c1cc(-c2ccccc2)cc2c(C3CCNCC3)c[nH]c12 [GSK301362]	19%
